Results taken from article PMC11006913.
Numbering of substitutions follows the chain as printed.

What was measured:
Test in all cases: PBM; 200 nM protein, PBS
Conditions in all cases: dsDNA, one strand shown
HOXA2 [1] = molecular target: HOXA2 (Homo sapiens, UniProt O43364 129-215, R185T)
HOXA2 [2] = molecular target: HOXA2 (Homo sapiens, UniProt O43364 129-215, R185K)
HOXA2 [3] = molecular target: HOXA2 (Homo sapiens, UniProt O43364 129-215, Y150S)
HOXA2 [4] = molecular target: HOXA2 (Homo sapiens, UniProt O43364 129-215)
VENTX [5] = molecular target: T1, VENTX (Homo sapiens, UniProt O95231 78-163, R121Q)
T1 sequence: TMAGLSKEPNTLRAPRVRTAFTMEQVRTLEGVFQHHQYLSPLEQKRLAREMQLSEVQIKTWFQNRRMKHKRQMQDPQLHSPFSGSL

PAX4 [6] = molecular target: T2, PAX4 (Homo sapiens, UniProt O43316 9-242, R200K)
T2 sequence: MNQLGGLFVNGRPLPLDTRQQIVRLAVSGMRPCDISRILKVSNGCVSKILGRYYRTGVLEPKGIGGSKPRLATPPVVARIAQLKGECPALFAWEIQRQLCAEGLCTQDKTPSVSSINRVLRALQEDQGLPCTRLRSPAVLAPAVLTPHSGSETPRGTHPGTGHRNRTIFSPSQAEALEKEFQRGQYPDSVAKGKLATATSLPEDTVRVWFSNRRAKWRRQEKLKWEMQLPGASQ

VENTX [7] = molecular target: T3, VENTX (Homo sapiens, UniProt O95231 78-163, Y115F)
T3 sequence: T1 sequence with Y38F, Q44R

PAX4 [8] = molecular target: T4, PAX4 (Homo sapiens, UniProt O43316 9-242)
T4 sequence: T2 sequence with K192R

ALX3 [9] = molecular target: ALX3 (Homo sapiens, UniProt O95076 139-225, N203Q)
PAX4 [10] = molecular target: T5, PAX4 (Homo sapiens, UniProt O43316 9-242, R200Q)
T5 sequence: T2 sequence with K192Q

PAX4 [11] = molecular target: T6, PAX4 (Homo sapiens, UniProt O43316 9-242, F177V)
T6 sequence: T2 sequence with F169V, K192R

ALX3 [12] = molecular target: ALX3 (Homo sapiens, UniProt O95076 139-225)
PAX4 [13] = molecular target: T7, PAX4 (Homo sapiens, UniProt O43316 9-242, F177Y)
T7 sequence: T2 sequence with F169Y, K192R

ALX3 [14] = molecular target: ALX3 (Homo sapiens, UniProt O95076 139-225, L168V)
PAX4 [15] = molecular target: T8, PAX4 (Homo sapiens, UniProt O43316 9-242, R227W)
T8 sequence: T2 sequence with K192R, R219W

HOXA4 = HOXA4 (Homo sapiens, UniProt Q00056 201-287, W262F)
ALX3 [16] = molecular target: ALX3 (Homo sapiens, UniProt O95076 139-225, N203S)
MSX2 = MSX2 (Homo sapiens, UniProt P35548 130-214)
VAX1 = VAX1 (Homo sapiens, UniProt Q5SQQ9 86-172, T142I)
Chain of VAX1 (Q5SQQ9 86-172 T142I): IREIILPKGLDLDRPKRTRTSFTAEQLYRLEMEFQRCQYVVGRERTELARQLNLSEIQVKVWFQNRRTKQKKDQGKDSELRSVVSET

Chain of HOXA2 (Homo sapiens, UniProt O43364 129-215, R185T) (O43364 129-215 R185T): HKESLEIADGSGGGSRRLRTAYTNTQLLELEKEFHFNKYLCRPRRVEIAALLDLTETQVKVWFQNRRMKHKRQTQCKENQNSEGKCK
Chain of ALX3 (Homo sapiens, UniProt O95076 139-225, L168V) (O95076 139-225 L168V): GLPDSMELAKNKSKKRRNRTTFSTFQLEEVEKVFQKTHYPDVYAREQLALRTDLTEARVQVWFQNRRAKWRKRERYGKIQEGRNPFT
Chain of ALX3 (Homo sapiens, UniProt O95076 139-225, N203Q) (O95076 139-225 N203Q): as the sequence (O95076 139-225 L168V) above, with V30L, N65Q counted along it
Chain of ALX3 (Homo sapiens, UniProt O95076 139-225, N203S) (O95076 139-225 N203S): as the sequence (O95076 139-225 L168V) above, with V30L, N65S counted along it
Chain of ALX3 (Homo sapiens, UniProt O95076 139-225) (O95076 139-225): as the sequence (O95076 139-225 L168V) above, with V30L counted along it
Chain of HOXA4 (Q00056 201-287 W262F): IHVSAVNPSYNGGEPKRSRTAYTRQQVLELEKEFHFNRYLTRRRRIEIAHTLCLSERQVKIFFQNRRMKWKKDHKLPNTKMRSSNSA
Chain of MSX2 (P35548 130-214): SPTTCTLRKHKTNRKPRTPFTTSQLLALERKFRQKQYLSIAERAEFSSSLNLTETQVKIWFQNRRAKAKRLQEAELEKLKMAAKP
Chain of HOXA2 (Homo sapiens, UniProt O43364 129-215, R185K) (O43364 129-215 R185K): as the sequence (O43364 129-215 R185T) above, with T57K counted along it
Chain of HOXA2 (Homo sapiens, UniProt O43364 129-215) (O43364 129-215): as the sequence (O43364 129-215 R185T) above, with T57R counted along it
Chain of HOXA2 (Homo sapiens, UniProt O43364 129-215, Y150S) (O43364 129-215 Y150S): as the sequence (O43364 129-215 R185T) above, with Y22S, T57R counted along it

Sequence: GAGGGGGC
- binding signal (HOXA2 [1]): 7.01 upbm affinity estimate (log intensity, higher = more binding, comparable within an allelic series)
- binding signal (HOXA2 [2]): 10.1 upbm affinity estimate (log intensity, higher = more binding, comparable within an allelic series)
- binding signal (HOXA2 [3]): 10.2 upbm affinity estimate (log intensity, higher = more binding, comparable within an allelic series)
- binding signal (HOXA2 [4]): 7.38 upbm affinity estimate (log intensity, higher = more binding, comparable within an allelic series)

Sequence: AATTAACG
- binding signal (VENTX [5]): 11.7 upbm affinity estimate (log intensity, higher = more binding, comparable within an allelic series)
- binding signal (PAX4 [6]): 11.6 upbm affinity estimate (log intensity, higher = more binding, comparable within an allelic series)
- binding signal (VENTX [7]): 11.5 upbm affinity estimate (log intensity, higher = more binding, comparable within an allelic series)
- binding signal (PAX4 [8]): 12.2 upbm affinity estimate (log intensity, higher = more binding, comparable within an allelic series)
- binding signal (ALX3 [9]): 8.41 upbm affinity estimate (log intensity, higher = more binding, comparable within an allelic series)
- binding signal (PAX4 [10]): 12 upbm affinity estimate (log intensity, higher = more binding, comparable within an allelic series)
- binding signal (PAX4 [11]): 10.6 upbm affinity estimate (log intensity, higher = more binding, comparable within an allelic series)
- binding signal (ALX3 [12]): 12.5 upbm affinity estimate (log intensity, higher = more binding, comparable within an allelic series)
- binding signal (PAX4 [13]): 11 upbm affinity estimate (log intensity, higher = more binding, comparable within an allelic series)
- binding signal (ALX3 [14]): 10.1 upbm affinity estimate (log intensity, higher = more binding, comparable within an allelic series)
- binding signal (PAX4 [15]): 10.9 upbm affinity estimate (log intensity, higher = more binding, comparable within an allelic series)
- binding signal (HOXA4): 11.6 upbm affinity estimate (log intensity, higher = more binding, comparable within an allelic series)
- binding signal (ALX3 [16]): 8.55 upbm affinity estimate (log intensity, higher = more binding, comparable within an allelic series)

Sequence: CAATTACG
- binding signal (MSX2): 13.7 upbm affinity estimate (log intensity, higher = more binding, comparable within an allelic series)
- binding signal (HOXA4): 10.9 upbm affinity estimate (log intensity, higher = more binding, comparable within an allelic series)

Sequence: AATTAGTA
- binding signal (VENTX [5]): 11.7 upbm affinity estimate (log intensity, higher = more binding, comparable within an allelic series)
- binding signal (PAX4 [6]): 11.7 upbm affinity estimate (log intensity, higher = more binding, comparable within an allelic series)
- binding signal (VENTX [7]): 11.5 upbm affinity estimate (log intensity, higher = more binding, comparable within an allelic series)
- binding signal (PAX4 [8]): 12.2 upbm affinity estimate (log intensity, higher = more binding, comparable within an allelic series)
- binding signal (ALX3 [9]): 8.49 upbm affinity estimate (log intensity, higher = more binding, comparable within an allelic series)
- binding signal (PAX4 [10]): 11.9 upbm affinity estimate (log intensity, higher = more binding, comparable within an allelic series)
- binding signal (PAX4 [11]): 10.5 upbm affinity estimate (log intensity, higher = more binding, comparable within an allelic series)
- binding signal (MSX2): 13.3 upbm affinity estimate (log intensity, higher = more binding, comparable within an allelic series)
- binding signal (ALX3 [12]): 12.3 upbm affinity estimate (log intensity, higher = more binding, comparable within an allelic series)
- binding signal (PAX4 [13]): 10.9 upbm affinity estimate (log intensity, higher = more binding, comparable within an allelic series)
- binding signal (ALX3 [14]): 9.94 upbm affinity estimate (log intensity, higher = more binding, comparable within an allelic series)
- binding signal (PAX4 [15]): 11 upbm affinity estimate (log intensity, higher = more binding, comparable within an allelic series)
- binding signal (HOXA4): 11.5 upbm affinity estimate (log intensity, higher = more binding, comparable within an allelic series)
- binding signal (ALX3 [16]): 8.57 upbm affinity estimate (log intensity, higher = more binding, comparable within an allelic series)

Sequence: CAATTACA
- binding signal (MSX2): 13.7 upbm affinity estimate (log intensity, higher = more binding, comparable within an allelic series)

Sequence: CAATTAGG
- binding signal (VENTX [5]): 12 upbm affinity estimate (log intensity, higher = more binding, comparable within an allelic series)
- binding signal (VENTX [7]): 11.7 upbm affinity estimate (log intensity, higher = more binding, comparable within an allelic series)
- binding signal (HOXA2 [1]): 12.9 upbm affinity estimate (log intensity, higher = more binding, comparable within an allelic series)
- binding signal (ALX3 [9]): 8.27 upbm affinity estimate (log intensity, higher = more binding, comparable within an allelic series)
- binding signal (HOXA2 [2]): 13 upbm affinity estimate (log intensity, higher = more binding, comparable within an allelic series)
- binding signal (MSX2): 13.8 upbm affinity estimate (log intensity, higher = more binding, comparable within an allelic series)
- binding signal (ALX3 [12]): 12.2 upbm affinity estimate (log intensity, higher = more binding, comparable within an allelic series)
- binding signal (ALX3 [14]): 9.81 upbm affinity estimate (log intensity, higher = more binding, comparable within an allelic series)
- binding signal (VAX1): 12.8 upbm affinity estimate (log intensity, higher = more binding, comparable within an allelic series)
- binding signal (HOXA2 [3]): 10.8 upbm affinity estimate (log intensity, higher = more binding, comparable within an allelic series)
- binding signal (ALX3 [16]): 8.37 upbm affinity estimate (log intensity, higher = more binding, comparable within an allelic series)
- binding signal (HOXA2 [4]): 12.1 upbm affinity estimate (log intensity, higher = more binding, comparable within an allelic series)

Sequence: TAATTGAA
- binding signal (HOXA2 [1]): 12.5 upbm affinity estimate (log intensity, higher = more binding, comparable within an allelic series)
- binding signal (ALX3 [9]): 8.33 upbm affinity estimate (log intensity, higher = more binding, comparable within an allelic series)
- binding signal (MSX2): 13.6 upbm affinity estimate (log intensity, higher = more binding, comparable within an allelic series)
- binding signal (ALX3 [12]): 12.5 upbm affinity estimate (log intensity, higher = more binding, comparable within an allelic series)
- binding signal (ALX3 [14]): 10 upbm affinity estimate (log intensity, higher = more binding, comparable within an allelic series)
- binding signal (ALX3 [16]): 8.47 upbm affinity estimate (log intensity, higher = more binding, comparable within an allelic series)
